PubChem BioAssay (Tox21)
Several values for one entry are separate records, joined by “and”; a condition that tells them apart may be missing. Identical values can stand only once. Inconclusive results are not listed. Entries that show only a call come without a potency. Where a structure was tested more than once in an assay, its records may differ in their call. Activity calls are given as the source filed them. Unless noted, calls come from the whole dose curve; as a rule, active = well fitted curve in the direction sought with a large enough effect in the repeat runs; inconclusive = weak or mixed curves; inactive = no such curve, though single readings can be large; an effect the other way counts as inactive or inconclusive.

Key:
[1] = qHTS assay to identify aromatase inhibitors - cell viability counter screen (AID 743084);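 note: cells stimulated with testosterone during compound exposure; nearly all actives have a fitted effect of over 55% in size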; note: potency is the fitted concentration of half-maximal effect
[2] = biological target: Aryl hydrocarbon receptor (Homo sapiens) (UniProt P35869); assay: qHTS assay to identify small molecule that activate the aryl hydrocarbon receptor (AhR) signaling pathway (AID 743085); note: nearly all actives have a fitted effect of over 15% in size; note: potency is the fitted concentration of half-maximal effect;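 for activation: HG2L7.5c1 human HepG2 liver cells with stably integrated DRE-driven firefly reporter; series mostly up to about 70 µM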
Aryl hydrocarbon receptor (Homo sapiens), sequence (P35869 whole entry, looked up): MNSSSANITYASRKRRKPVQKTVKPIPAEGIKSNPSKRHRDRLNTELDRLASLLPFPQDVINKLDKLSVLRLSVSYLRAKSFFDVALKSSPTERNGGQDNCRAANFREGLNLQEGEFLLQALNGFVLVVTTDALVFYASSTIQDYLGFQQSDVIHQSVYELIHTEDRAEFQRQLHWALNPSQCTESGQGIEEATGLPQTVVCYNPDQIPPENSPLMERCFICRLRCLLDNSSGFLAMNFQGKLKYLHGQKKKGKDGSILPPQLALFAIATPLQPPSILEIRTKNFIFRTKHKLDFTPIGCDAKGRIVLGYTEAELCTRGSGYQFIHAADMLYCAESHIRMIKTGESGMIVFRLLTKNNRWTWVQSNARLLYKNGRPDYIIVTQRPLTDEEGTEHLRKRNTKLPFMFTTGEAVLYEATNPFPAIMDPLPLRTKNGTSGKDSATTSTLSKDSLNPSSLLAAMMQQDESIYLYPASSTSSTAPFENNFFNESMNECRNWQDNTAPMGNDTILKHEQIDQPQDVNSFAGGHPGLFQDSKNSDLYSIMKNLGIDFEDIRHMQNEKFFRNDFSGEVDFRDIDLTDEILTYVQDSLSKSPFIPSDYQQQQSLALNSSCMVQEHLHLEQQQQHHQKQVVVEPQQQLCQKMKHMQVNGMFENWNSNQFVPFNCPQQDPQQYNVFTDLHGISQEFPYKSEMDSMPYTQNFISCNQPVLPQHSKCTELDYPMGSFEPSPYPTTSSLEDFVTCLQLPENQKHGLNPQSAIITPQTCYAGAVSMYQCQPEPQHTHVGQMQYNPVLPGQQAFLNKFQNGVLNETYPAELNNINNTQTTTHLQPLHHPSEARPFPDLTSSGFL
Summary of the method: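 Measured in HG2L7.5c1 cells: CellTiter-Fluor signal (30 min incubation, 37C) for viability, then luciferase luminescence (30 min, room temperature). Compound contact time was 24 h at 37C, following a 5 h pre-incubation.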

[3] = qHTS assay to identify small molecule that activate the aryl hydrocarbon receptor (AhR) signaling pathway - cell viability counter screen (AID 743086); note: nearly all actives have a fitted effect of over 45% in size; note: potency is the fitted concentration of half-maximal effect;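 for viability change, negative = cytotoxic: HepG2 liver cells carrying the AhR DRE luciferase reporter; series mostly up to about 70 µM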
Summary of the method: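 HepG2-AhR-luc (HG2L7.5c1) cells, 4000/well, treated 24 h at 37 C with compound; viability measured as CellTiter-Fluor fluorescence after 30 min in the same wells as the luciferase read.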

[4] = qHTS assay to identify small molecule antagonists of the peroxisome proliferator-activated receptor gamma (PPARg) signaling pathway - cell viability counter screen (AID 743194); note: nearly all actives have a fitted effect of over 55% in size
Summary of the method: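 Cytotoxicity counter screen in PPARg-bla HEK293H cells, same wells as reporter assay. Compounds plus 50 nM rosiglitazone (final) for 17 h at 37 C, then viability read by CellTiter-Glo luminescence.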

[5] = qHTS assay for small molecule agonists of the antioxidant response element (ARE) signaling pathway (AID 743202; active = well fitted activation curve with a large enough effect in the signal ratio in the repeat runs, not every such curve was filed as active; the % refers to the signal ratio; note: potency is the fitted concentration of half-maximal effect)
Summary of the method: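 HepG2 ARE-bla cells; 16 h treatment at 37 C; FRET-based beta-lactamase fluorescence read after 2 h substrate incubation at room temperature.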

[6] = qHTS assay for small molecule agonists of the antioxidant response element (ARE) signaling pathway - cell viability counter screen (AID 743203; calls by dose curve; note: nearly all actives have a fitted effect of over 55% in size; note: potency is the fitted concentration of half-maximal effect)
Summary of the method: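 Measured in the same wells as the beta-lactamase ARE reporter, this read-out is CellTiter-Glo luminescence from HepG2 ARE-bla cells given compounds for 16 hrs.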

[7] = biological target: Peroxisome proliferator-activated receptor gamma (Homo sapiens) (UniProt P37231); assay: qHTS assay to identify small molecule agonists of the peroxisome proliferator-activated receptor gamma (PPARg) signaling pathway (AID 743094; active = well fitted activation curve with a large enough effect in the signal ratio in the repeat runs, not every such curve was filed as active; the % refers to the signal ratio)
Peroxisome proliferator-activated receptor gamma (Homo sapiens), sequence (P37231 whole entry, looked up): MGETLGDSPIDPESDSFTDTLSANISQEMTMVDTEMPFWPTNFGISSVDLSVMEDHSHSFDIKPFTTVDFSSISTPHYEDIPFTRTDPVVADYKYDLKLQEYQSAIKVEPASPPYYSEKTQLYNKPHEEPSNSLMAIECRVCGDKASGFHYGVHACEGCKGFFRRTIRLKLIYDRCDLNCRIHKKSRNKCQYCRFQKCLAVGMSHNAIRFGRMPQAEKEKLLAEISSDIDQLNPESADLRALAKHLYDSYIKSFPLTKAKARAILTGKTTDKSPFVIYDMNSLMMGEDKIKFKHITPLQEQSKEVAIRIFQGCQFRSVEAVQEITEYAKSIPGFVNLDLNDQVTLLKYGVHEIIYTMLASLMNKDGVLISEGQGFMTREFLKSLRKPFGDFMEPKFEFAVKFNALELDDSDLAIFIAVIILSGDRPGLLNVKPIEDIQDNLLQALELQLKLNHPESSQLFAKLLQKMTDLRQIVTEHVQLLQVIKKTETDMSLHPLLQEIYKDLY
Summary of the method: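 Cell-based bla reporter, HEK293H background, PPARg-driven UAS. Pre-incubation 5 h, 37C, 5% CO2. Compound 17 h, 37C. Substrate 1 h RT; fluorescence.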

[8] = qHTS assay for small molecule activators of the heat shock response signaling pathway - cell viability counter screen (AID 743209); note: nearly all actives have a fitted effect of over 50% in size; note: potency is the fitted concentration of half-maximal effect
Summary of the method: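 Same-well multiplex: after 2.5 h room-temperature incubation with LiveBLAzer B/G substrate and fluorescence reading, CellTiter-Glo reagent was added to HSE-bla HeLa cells that had received compound for 5 h at 37 C; luminescence read after 30 min.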

[9] = qHTS assay for small molecule activators of the heat shock response signaling pathway (AID 743210; active = well fitted activation curve with a large enough effect in the signal ratio in the repeat runs, with a control signal flat, not every such curve was filed as active; the % refers to the signal ratio;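 note: HeLa cells with beta-lactamase reporter driven by heat shock elements; series mostly up to about 63 µM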)
Summary of the method: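 Following overnight attachment, HSE-bla HeLa cells received test compounds for 5 h at 37 C; beta-lactamase activity was then detected via FRET substrate fluorescence.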

[10] = biological target: Peroxisome proliferator-activated receptor gamma (Homo sapiens) (UniProt P37231); assay: qHTS assay to identify small molecule antagonists of the peroxisome proliferator-activated receptor gamma (PPARg) signaling pathway (AID 743191; calls by dose curve; note: nearly all actives have a fitted effect of over 30% in size; note: potency is the fitted concentration of half-maximal effect)
Summary of the method: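 GeneBLAzer PPARg UAS-bla HEK293H cells, 5 h post-plating, exposed to compounds 17 h at 37C. LiveBLAzer B/G FRET substrate added for 1 h at room temperature; beta-lactamase reporter read by fluorescence intensity.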

CCCCCC/C=C\CCCCCCCC(=O)O
Potency [1]: inactive
Potency [2]: inactive
Potency [3]: inactive
Potency [4]: inactive
Potency [5]: inactive
Potency [6]: inactive

CCC(CC)(CC(=O)Nc1cccc(/C=C/c2nc(C3CCC3)cs2)c1)C(=O)O
Potency [1]: inactive
Potency [2]: 8.41 µM (active)
Potency [3]: inactive
Potency [7]: inactive
Potency [4]: inactive
Potency [8]: inactive
Potency [9]: inactive

Cc1c(C)c2c(c(C)c1O)CC[C@@](C)(CCC[C@H](C)CCC[C@H](C)CCCC(C)C)O2
Potency [1]: inactive
Potency [2]: inactive
Potency [3]: inactive
Potency [7]: inactive
Potency [6]: inactive

CC(=O)[C@H]1CC[C@H]2[C@@H]3CCC4=CC(=O)CC[C@]4(C)[C@H]3CC[C@]12C
Potency [1]: inactive
Potency [2]: inactive
Potency [3]: inactive
Potency [7]: inactive
Potency [6]: inactive
Potency [8]: inactive
Potency [9]: inactive

CC(=O)c1ccc(C(C)=O)cc1
Potency [1]: inactive
Potency [2]: inactive
Potency [3]: inactive
Potency [7]: inactive
Potency [5]: inactive
Potency [6]: inactive
Potency [8]: inactive
Potency [9]: inactive

C#C[C@]1(O)CC[C@H]2[C@@H]3[C@H](C)CC4=C(CCC(=O)C4)[C@H]3CC[C@@]21C
Potency [1]: inactive
Potency [2]: inactive
Potency [3]: inactive
Potency [4]: inactive
Potency [5]: 23.7 µM (active)
Potency [6]: inactive

CCCC[P+](C)(CCCC)CCCC
Potency [1]: inactive
Potency [2]: inactive
Potency [3]: inactive
Potency [4]: inactive
Potency [5]: inactive
Potency [6]: inactive

O=C(O)c1cc(-c2ccc(F)cc2F)ccc1O
Potency [1]: inactive
Potency [2]: inactive
Potency [3]: inactive
Potency [4]: inactive
Potency [5]: 13.3 µM (active)
Potency [6]: inactive
Potency [9]: inactive

O=C(O)CN(CCN(CC(=O)O)CC(=O)O)CC(=O)O
Potency [1]: inactive
Potency [2]: inactive
Potency [3]: inactive
activity change, negative = cytotoxicity [4]: 4.6% [at 2.7 µM] (inactive)
activation [5]: -0.355% [at 3.74 µM] (inactive)
viability change, negative = cytotoxic [6]: -5.36% [at 3.74 µM] (inactive)
activity change, negative = cytotoxicity [8]: 20.3% [at 2.7 µM] (inactive)
activation [9]: 0.0247% [at 2.7 µM] (inactive)

CCCCCCCC
Potency [1]: inactive
Potency [2]: inactive
Potency [3]: inactive
Potency [10]: inactive
Potency [4]: inactive
Potency [5]: inactive
Potency [6]: inactive
Potency [8]: inactive
Potency [9]: inactive

COc1c(C)c2c(c(O)c1C/C=C(\C)CCC(=O)OCCN1CCOCC1)C(=O)OC2
Potency [1]: inactive
Potency [2]: inactive
Potency [3]: inactive
Potency [10]: 0.473 µM (active)
Potency [8]: inactive
Potency [9]: inactive

Cc1c(F)c(N2CCNC(C)C2)cc2c1c(=O)c(C(=O)O)cn2C1CC1 (stereo not drawn)
Potency [1]: inactive
Potency [2]: inactive
Potency [3]: inactive
Potency [7]: inactive
Potency [4]: inactive
Potency [6]: inactive
Potency [9]: inactive

C=C(CC)C(=O)c1ccc(OCC(=O)O)c(Cl)c1Cl
Potency [1]: inactive
Potency [2]: inactive
Potency [3]: inactive and 68.1 µM (active)
Potency [4]: inactive
Potency [5]: 0.764 µM (active)
Potency [6]: inactive
Potency [8]: 18.8 µM (active)

CCCCCCCCCCCCCCCC[N+](C)(C)CC
Potency [1]: 21.1 µM (active) and 48.7 µM (active)
Potency [2]: inactive
Potency [3]: 18.8 µM (active) and 48.7 µM (active)
Potency [10]: 23.7 µM (active)
Potency [6]: 54.6 µM (active)
Potency [8]: 39 µM (active) and 23.7 µM (active)

O=C(O)c1cc(=O)c2ccccc2o1
Potency [1]: inactive
Potency [2]: inactive
Potency [3]: inactive
Potency [7]: inactive
Potency [5]: inactive
Potency [6]: inactive
Potency [8]: inactive
Potency [9]: inactive
